Assay results from PubChem BioAssay (NCATS).
Inconclusive results are not listed. Values without a mark were called inactive. Active and inactive are the calls of the source. Calls come from the whole dose curve; as a rule, active = well fitted curve in the direction sought with a large enough effect; inconclusive = small, poorly fitted or top-dose-only effect, or another doubt; inactive = no such curve, though single readings can be large; an effect the other way counts as inactive or inconclusive.

What was measured:
[1] = Quantitative High-Throughput drug screen in 47 multiple myeloma cell lines against the NCATS MIPE library collection: KMS26_JCRB cell viability assay (AID 1918975); note: nearly all actives have a fitted effect of over 45% in size; note: potency is the fitted concentration of half-maximal effect
In short: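 Viability readout: CellTiter-Glo luminescence following 5 min room-temperature incubation with reagent. Prior exposure: 48 h, 37C, humidified 5% CO2, 500 cells per well.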

[2] = Quantitative High-Throughput drug screen in 47 multiple myeloma cell lines against the NCATS MIPE library collection: MMM1_PLB cell viability assay (AID 1918976); note: potency is the fitted concentration of half-maximal effect; nearly all actives have a fitted effect of over 35% in size
In short: (§1)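 ATP-based luminescence (CellTiter-Glo, 5 min RT incubation) quantified surviving cells following two days' treatment with MIPE 4.0 agents at 37 °C, 5% CO2.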

[3] = Quantitative High-Throughput drug screen in 47 multiple myeloma cell lines against the NCATS MIPE library collection: MOLP8_DSMZ cell viability assay (AID 1918977); note: nearly all actives have a fitted effect of over 45% in size; note: potency is the fitted concentration of half-maximal effect
In short: as §1

[4] = Quantitative High-Throughput drug screen in 47 multiple myeloma cell lines against the NCATS MIPE library collection: MM1R_ATCC cell viability assay (AID 1918981); note: nearly all actives have a fitted effect of over 35% in size; note: potency is the fitted concentration of half-maximal effect
In short: as §1

[5] = Quantitative High-Throughput drug screen in 47 multiple myeloma cell lines against the NCATS MIPE library collection: LP1_DSMZ cell viability assay (AID 1918982); note: nearly all actives have a fitted effect of over 35% in size; note: potency is the fitted concentration of half-maximal effect
In short: as §1

[6] = Quantitative High-Throughput drug screen in 47 multiple myeloma cell lines against the NCATS MIPE library collection: KMS28PE_JCRB cell viability assay (AID 1918983); note: nearly all actives have a fitted effect of over 35% in size; note: potency is the fitted concentration of half-maximal effect
In short: as §1

[7] = Quantitative High-Throughput drug screen in 47 multiple myeloma cell lines against the NCATS MIPE library collection: KMS34_JCRB cell viability assay (AID 1918985); note: nearly all actives have a fitted effect of over 40% in size; note: potency is the fitted concentration of half-maximal effect
In short: as §1

[8] = Quantitative High-Throughput drug screen in 47 multiple myeloma cell lines against the NCATS MIPE library collection: OCIMY7_PLB cell viability assay (AID 1918987); note: nearly all actives have a fitted effect of over 65% in size; note: potency is the fitted concentration of half-maximal effect
In short: as §1

[9] = Quantitative High-Throughput drug screen in 47 multiple myeloma cell lines against the NCATS MIPE library collection: OPM1_PLB cell viability assay (AID 1918989); note: nearly all actives have a fitted effect of over 40% in size; note: potency is the fitted concentration of half-maximal effect
In short: as §1

[10] = Quantitative High-Throughput drug screen in 47 multiple myeloma cell lines against the NCATS MIPE library collection: SKMM1_PLB cell viability assay (AID 1919863); details: SKMM1 myeloma viability, CellTiter-Glo ATP, 48 h; viability: active compounds read low; note: nearly all actives have a fitted effect of over 35% in size; note: potency is the fitted concentration of half-maximal effect; for viability: series mostly up to about 46 µM
In short: as §1

[11] = Quantitative High-Throughput drug screen in 47 multiple myeloma cell lines against the NCATS MIPE library collection: U266_ATCC cell viability assay (AID 1919864); note: nearly all actives have a fitted effect of over 35% in size; note: potency is the fitted concentration of half-maximal effect
In short: as §1

[12] = Quantitative High-Throughput drug screen in 47 multiple myeloma cell lines against the NCATS MIPE library collection: XG6_PLB cell viability assay (AID 1919865); note: nearly all actives have a fitted effect of over 40% in size; note: potency is the fitted concentration of half-maximal effect
In short: as §1

[13] = Quantitative High-Throughput drug screen in 47 multiple myeloma cell lines against the NCATS MIPE library collection: XG1_PLB cell viability assay (AID 1919866); note: nearly all actives have a fitted effect of over 35% in size; note: potency is the fitted concentration of half-maximal effect
In short: as §1

[14] = Quantitative High-Throughput drug screen in 47 multiple myeloma cell lines against the NCATS MIPE library collection: VP6_DJ cell viability assay (AID 1919867); note: nearly all actives have a fitted effect of over 40% in size; note: potency is the fitted concentration of half-maximal effect
In short: as §1

[15] = Quantitative High-Throughput drug screen in 47 multiple myeloma cell lines against the NCATS MIPE library collection: UTMC2_PLB cell viability assay (AID 1919868); note: nearly all actives have a fitted effect of over 55% in size; note: potency is the fitted concentration of half-maximal effect
In short: as §1

[16] = Quantitative High-Throughput drug screen in 47 multiple myeloma cell lines against the NCATS MIPE library collection: OCIMY1_PLB cell viability assay (AID 1918979); note: nearly all actives have a fitted effect of over 35% in size; note: potency is the fitted concentration of half-maximal effect;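 for viability: series mostly up to about 46 µM; 100% = DMSO-only wells and 0% = cell-free media-only wells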
In short: as §1

[17] = Quantitative High-Throughput drug screen in 47 multiple myeloma cell lines against the NCATS MIPE library collection: NCIH929_DSMZ cell viability assay (AID 1918978); note: nearly all actives have a fitted effect of over 35% in size; note: potency is the fitted concentration of half-maximal effect
In short: as §1

[18] = Quantitative High-Throughput drug screen in 47 multiple myeloma cell lines against the NCATS MIPE library collection: L363_DSMZ cell viability assay (AID 1918984); note: nearly all actives have a fitted effect of over 40% in size
In short: as §1

[19] = Quantitative High-Throughput drug screen in 47 multiple myeloma cell lines against the NCATS MIPE library collection: MM1S_ATCC cell viability assay (AID 1918980); note: potency is the fitted concentration of half-maximal effect; nearly all actives have a fitted effect of over 45% in size
In short: as §1

[20] = Quantitative High-Throughput drug screen in 47 multiple myeloma cell lines against the NCATS MIPE library collection: OCIMY5_PLB cell viability assay (AID 1918988); note: potency is the fitted concentration of half-maximal effect; nearly all actives have a fitted effect of over 65% in size
In short: as §1

With `CCN1CCCC1CNC(=O)c1cc(S(=O)(=O)CC)c(N)cc1OC` (stereo unspecified) the Potency [1] was “inactive”, the Potency [2] was 5.26 µM (active) and the Potency [3] was “inactive”. For the same molecule, the Potency [4] was “inactive”, the Potency [5] was “inactive” and the Potency [6] was “inactive”. For the same molecule, the Potency [7] was “inactive”, the Potency [8] was “inactive” and the Potency [9] was “inactive”. The viability [10] was 121%, the Potency [11] was “inactive” and the Potency [12] was “inactive”. The Potency [13] was “inactive”, the Potency [14] was “inactive” and the Potency [15] was “inactive”.

In the case of `Clc1ccc(C(c2ccccc2Cl)C(Cl)Cl)cc1` (stereo unspecified), the Potency [1] is reported as 18.7 µM (active), the Potency [2] is reported as 20.9 µM (active) and the Potency [3] is reported as 26.4 µM (active). The Potency [16] was 26.4 µM (active), the Potency [4] was 14.8 µM (active) and the Potency [6] was 23.5 µM (active). For the same molecule, the Potency [8] was 18.7 µM (active), the Potency [9] was 20.9 µM (active) and the Potency [10] was 20.9 µM (active). For the same molecule, the Potency [11] was 20.9 µM (active) and the Potency [14] was 6.62 µM (active).

In the case of `CCc1cccc2c3c([nH]c12)C(CC)(CC(=O)O)OCC3` (stereo unspecified), the Potency [1] is reported as “inactive”, the Potency [2] is reported as 4.18 µM (active) and the Potency [17] is reported as “inactive”. For the same molecule, the Potency [16] was “inactive”, the Potency [5] was “inactive” and the Potency [6] was “inactive”. For the same molecule, the Potency [18] was “inactive”, the Potency [7] was “inactive” and the Potency [9] was “inactive”. The Potency [12] was “inactive”, the Potency [13] was “inactive” and the Potency [15] was “inactive”.

For `CC[C@@]1(O)C(=O)OCc2c1cc1n(c2=O)Cc2cc3c(CN(C)C)c(O)ccc3nc2-1`, the Potency [1] was 20.9 µM (active), the Potency [2] was 18.7 µM (active) and the Potency [3] was 1.32 µM (active). The Potency [17] was 0.743 µM (active), the Potency [16] was 13.2 µM (active) and the Potency [19] was 0.166 µM (active). For the same molecule, the Potency [4] was 0.166 µM (active), the Potency [5] was 13.2 µM (active) and the Potency [6] was 0.935 µM (active). The Potency [7] was 3.32 µM (active), the Potency [8] was 0.148 µM (active) and the Potency [20] was 5.9 µM (active). For the same molecule, the Potency [9] was 9.35 µM (active), the Potency [10] was 3.32 µM (active) and the Potency [12] was 0.0132 µM (active). For the same molecule, the Potency [13] was 0.0743 µM (active), the Potency [14] was 1.48 µM (active) and the Potency [15] was 0.0526 µM (active).

In the case of `CC(=O)OCC(CCn1cnc2cnc(N)nc21)COC(C)=O`, the Potency [1] is reported as “inactive”, the Potency [3] is reported as “inactive” and the Potency [17] is reported as “inactive”. For the same molecule, the Potency [16] was “inactive”, the Potency [4] was “inactive” and the Potency [5] was “inactive”. The Potency [6] was “inactive”, the Potency [18] was “inactive” and the Potency [7] was “inactive”. The Potency [9] was 0.0012 µM (active), the Potency [12] was “inactive” and the Potency [13] was “inactive”. The Potency [14] was “inactive” and the Potency [15] was “inactive”.

With `CC#C[C@]1(O)CC[C@H]2[C@@H]3CCC4=CC(=O)CCC4=C3[C@@H](c3ccc(N(C)C)cc3)C[C@@]21C` the Potency [1] was 4.18 µM (active), the Potency [2] was 4.18 µM (active) and the Potency [3] was 2.35 µM (active). The Potency [17] was 0.418 µM (active), the Potency [16] was 3.72 µM (active) and the Potency [19] was 0.187 µM (active). The Potency [4] was 0.743 µM (active), the Potency [5] was 2.64 µM (active) and the Potency [6] was 1.32 µM (active). For the same molecule, the Potency [7] was 1.32 µM (active), the Potency [8] was 1.18 µM (active) and the Potency [20] was 0.833 µM (active). The Potency [9] was 1.48 µM (active), the Potency [10] was 4.18 µM (active) and the Potency [12] was 0.264 µM (active). For the same molecule, the Potency [13] was 0.743 µM (active), the Potency [14] was 0.833 µM (active) and the Potency [15] was 0.418 µM (active).

With `O=c1[nH]cc(F)c(=O)[nH]1` the Potency [1] was “inactive”, the Potency [2] was 5.9 µM (active) and the Potency [19] was 14.8 µM (active). For the same molecule, the Potency [4] was 10.5 µM (active), the Potency [5] was 14.8 µM (active) and the Potency [6] was “inactive”. The Potency [8] was 7.43 µM (active), the Potency [10] was 13.2 µM (active) and the Potency [12] was 4.69 µM (active). The Potency [13] was 7.43 µM (active), the Potency [14] was 5.9 µM (active) and the Potency [15] was “inactive”.

For `CN(CCOc1ccc(NS(C)(=O)=O)cc1)CCc1ccc(NS(C)(=O)=O)cc1`, the Potency [1] was “inactive”, the Potency [3] was “inactive” and the Potency [17] was “inactive”. For the same molecule, the Potency [16] was “inactive”, the Potency [4] was “inactive” and the Potency [5] was “inactive”. The Potency [6] was “inactive”, the Potency [7] was “inactive” and the Potency [8] was “inactive”. The Potency [9] was “inactive”, the viability [10] was 109% and the Potency [11] was “inactive”. For the same molecule, the Potency [12] was 13.2 µM (active) and the Potency [13] was “inactive”.

With `N[C@@H](Cc1c[nH]c2ccc(O)cc12)C(=O)O` the Potency [1] was “inactive”, the Potency [2] was 18.7 µM (active) and the Potency [17] was “inactive”. The Potency [16] was “inactive”, the Potency [4] was “inactive” and the Potency [5] was “inactive”. For the same molecule, the Potency [7] was “inactive”, the Potency [8] was “inactive” and the Potency [9] was “inactive”. For the same molecule, the viability [10] was 109%, the Potency [13] was “inactive” and the Potency [14] was 16.6 µM (active).

With `Nc1nc2c(ncn2COC(CO)CO)c(=O)[nH]1` the Potency [1] was 20.9 µM (active), the Potency [2] was 23.5 µM (active) and the Potency [17] was 9.35 µM (active). For the same molecule, the Potency [16] was 18.7 µM (active), the Potency [4] was 20.9 µM (active) and the Potency [5] was 23.5 µM (active). For the same molecule, the Potency [6] was 20.9 µM (active), the Potency [7] was 23.5 µM (active) and the Potency [8] was 2.64 µM (active). The Potency [9] was 16.6 µM (active), the Potency [10] was 20.9 µM (active) and the Potency [11] was 23.5 µM (active). The Potency [12] was 20.9 µM (active), the Potency [13] was 23.5 µM (active) and the Potency [14] was 18.7 µM (active).

With `Fc1ccc([C@@H]2CCNC[C@H]2COc2ccc3c(c2)OCO3)cc1` the Potency [1] was “inactive”, the Potency [2] was 14.8 µM (active) and the Potency [4] was 18.7 µM (active). For the same molecule, the Potency [6] was 20.9 µM (active), the Potency [8] was “inactive” and the Potency [13] was “inactive”.

With `CC1(CN2CCC(n3c(=O)[nH]c4ccccc43)CC2)OCc2ccccc2-n2cccc21` (stereo unspecified) the Potency [1] was 5.9 µM (active), the Potency [2] was 5.9 µM (active) and the Potency [16] was “inactive”. The Potency [4] was 2.64 µM (active), the Potency [6] was 14.8 µM (active) and the Potency [18] was “inactive”. For the same molecule, the Potency [9] was 8.33 µM (active), the Potency [11] was 5.9 µM (active) and the Potency [12] was 4.18 µM (active). For the same molecule, the Potency [13] was 4.18 µM (active).

In the case of `CC1COc2c(N3CCN(C)CC3)c(F)cc3c(=O)c(C(=O)O)cn1c23` (stereo unspecified), the Potency [1] is reported as “inactive”, the Potency [2] is reported as 11.8 µM (active) and the Potency [3] is reported as “inactive”. For the same molecule, the Potency [17] was “inactive”, the Potency [16] was “inactive” and the Potency [4] was “inactive”. For the same molecule, the Potency [5] was “inactive”, the Potency [6] was “inactive” and the Potency [7] was “inactive”. The Potency [8] was “inactive”, the Potency [9] was “inactive” and the viability [10] was 135%. For the same molecule, the Potency [13] was “inactive” and the Potency [14] was “inactive”.
